This passage reports composite z-score and z-score results from PubChem BioAssay.

Assay [1] has as its system XIP peptide (Xip251-270) binding. Briefly: small-molecule binders of XIP peptide, primary screen, biochemical, small-molecule microarray, fluorescence 635/667 nm, 0.1 µg/mL protein (AID 1182). Particulars: fluorescent protein binding, 635 nm, higher = more signal, called active from +8 up or from −8 down.
Another assay has as its system XIP peptide (Xip251-270). Briefly: small-molecule binders of XIP peptide, primary screen, biochemical, small-molecule microarray, fluorescence 635/667 nm, 0.5 µg/mL protein (AID 1183). Particulars: small-molecule microarray binding, fluorescence 635 nm; higher = more signal.
A short description of assay [2]: Plasmodium falciparum growth inhibition, primary screen, strain 3D7, DAPI fluorescence, 100 nL (AID 1184).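 Also: parasites grown inside human red blood cells in medium with human serum.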 Particulars: P. falciparum 3D7 growth, 3 d, higher = more signal.
Assay [3] has as its target Homeobox protein Hox-A13 (Mus musculus) (UniProt Q62424). Briefly: inhibitors of HoxA13-DNA binding, primary screen, biochemical, fluorescence polarization, labeled oligonucleotide (AID 1185). Particulars: 15 min, higher = more signal, called active from +8 up or from −8 down. For orientation: Polarisation of emitted light reports the rotation of a fluorescent probe.
Assay [4] can be described thus: inhibitors of hydroxyurea-induced Chk1 phosphorylation, primary screen, imaging, HeLa, phospho-Chk1 antibody, percent positive cells (AID 1186). Particulars: hydroxyurea-induced phospho-Chk1 immunofluorescence imaging, higher = more signal.
The nature of assay [5]: inhibitors of hydroxyurea-induced Chk1 phosphorylation, primary screen, imaging, HeLa, phospho-Chk1 nuclear intensity (AID 1187). Conditions: hydroxyurea-induced phospho-Chk1 immunofluorescence imaging, higher = more signal.

SMILES strings stand for the structures. Calls of active or inactive are those of the source. Unless noted, no rule for the calls is given here.

Sequence of Homeobox protein Hox-A13 (Mus musculus) (Q62424 whole entry, looked up): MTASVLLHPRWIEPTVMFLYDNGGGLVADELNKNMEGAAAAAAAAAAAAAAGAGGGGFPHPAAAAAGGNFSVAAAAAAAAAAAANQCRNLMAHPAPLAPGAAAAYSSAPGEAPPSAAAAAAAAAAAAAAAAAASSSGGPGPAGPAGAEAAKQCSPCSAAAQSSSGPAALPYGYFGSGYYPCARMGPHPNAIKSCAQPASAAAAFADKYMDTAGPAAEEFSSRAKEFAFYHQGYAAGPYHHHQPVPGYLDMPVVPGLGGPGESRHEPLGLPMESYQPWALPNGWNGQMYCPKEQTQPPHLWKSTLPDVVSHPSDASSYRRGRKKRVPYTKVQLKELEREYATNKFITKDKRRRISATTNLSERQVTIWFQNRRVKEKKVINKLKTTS

Consider `COc1ccc([Si](C)(C)[C@H]2[C@H](CC(=O)N3Cc4ccccc4C[C@H]3CO)O[C@@]3(C(=O)N(Cc4ccc(N5CCC5=O)cc4)c4ccccc43)[C@@H]2C)cc1`, for which the results for the composite z-score (in assay [1]; in the assay on XIP peptide (Xip251-270)) were 0.0316 (inactive) and 0.817, respectively. The z-score in assay [2] was -1.95; in assay [3], -3.83 (inactive); in assay [4], -0.176 (inactive); in assay [5] it was -0.0862 (inactive).
Turning to `COCCOC(=O)N1C(=O)[C@@]2(c3cc(C#CC4=CCCCC4)ccc31)[C@H](C(=O)Nc1nc3ccccc3s1)[C@H]1C(=O)O[C@H](c3ccccc3)[C@H](c3ccccc3)N1[C@@H]2c1ccc(OCCO)cc1`, the composite z-score in assay [1] was -0.555 (inactive); in the assay with XIP peptide (Xip251-270), 0.467. Also, the z-score was -1.52 in assay [2], 3.78 (inactive) in assay [3], -0.0093 (inactive) in assay [4] and 0.303 (inactive) in assay [5].
`COc1cc2c(cc1OC)CN(C(=O)[C@H]1[C@@H]3C(=O)O[C@@H](c4ccccc4)[C@@H](c4ccccc4)N3[C@@H](c3ccc(O)cc3)[C@]13C(=O)Nc1ccc(C#CCNC(N)=O)cc13)CC2`: the composite z-score in assay [1] is -0.564 (inactive); in the assay on XIP peptide (Xip251-270), 0.497. The z-score in assay [2] is -0.599; in assay [3], -1.24 (inactive); in assay [4] it was -0.192 (inactive); in assay [5], -0.245 (inactive).
On to `CC(C)(C)OC(=O)CC[C@]1(C(=O)O)N=C(c2ccc(OCCCO)cc2)O[C@H]1c1ccccc1N=[N+]=[N-]`, for which the composite z-score in assay [1] was 1.25 (inactive); in the assay with XIP peptide (Xip251-270), 0.907. For the same compound, the z-score was -0.164 in assay [2], -5.39 (inactive) in assay [3], 0.0751 (inactive) in assay [4] and -0.136 (inactive) in assay [5].
Take `O=C1O[C@H](c2ccccc2)[C@H](c2ccccc2)N2[C@H]1[C@@H](C(=O)Nc1nc3ccccc3s1)[C@]1(C(=O)Nc3ccc(C#CC4(O)CCCCCC4)cc31)[C@H]2c1ccc(OCCO)cc1`: the figures for the composite z-score (in assay [1]; with XIP peptide (Xip251-270)) were 2.25 (inactive) and 0.663, respectively. Besides, the z-score in assay [2] is -1.8; in assay [3] it was -0.979 (inactive); in assay [4] it was 0.341 (inactive); in assay [5], 0.346 (inactive).
With `Cc1ccc(C(C)CC(O)C2C=CC3C(=O)N(c4ccccc4)C(=O)C3N2Nc2ccc([N+](=O)[O-])cc2)o1` (configuration not stated), the composite z-score in assay [1] was 0.099 (inactive); in the assay with XIP peptide (Xip251-270) it was 0.839. For the same compound, the z-score was -1.1 in assay [2], -3.75 (inactive) in assay [3], 0.161 (inactive) in assay [4] and 0.568 (inactive) in assay [5].
As for `CCOC(=O)[C@H]1C/C=C/C[C@H](C(=O)OCC)C(=O)O[C@H]2[C@@H](OC)O[C@H](CO)[C@@H](OC(=O)Nc3cccc(F)c3)[C@@H]2OC1=O`, the composite z-score in assay [1] is 1.17 (inactive); in the assay with XIP peptide (Xip251-270) it was 0.526. Also, the z-score in assay [2] was -1.73; in assay [3] it was -2.16 (inactive); in assay [4] it was -0.197 (inactive); in assay [5], -0.145 (inactive).
Take `COc1ccc(C(=O)Nc2cccc(CN3C(=O)[C@]4(O[C@H](CCO)[C@@H]([Si](C)(C)c5ccc(OC)cc5)[C@@H]4C)c4ccccc43)c2)cc1`: the composite z-score in assay [1] is -0.0488 (inactive); with XIP peptide (Xip251-270) it was 0.639. Besides, the z-score is -2.85 in assay [2], -2.45 (inactive) in assay [3], -0.204 (inactive) in assay [4] and -0.881 (inactive) in assay [5].
In the case of `CCOC(=O)C[C@H]1[C@H](OC(=O)c2ccc(C(=O)c3ccccc3)cc2)[C@@H](NC(=O)c2ccc(-c3ccccc3)cc2)c2cc(OCCCO)ccc2N1C(=O)c1ccccc1`, the figures for the composite z-score (in assay [1]; in the assay with XIP peptide (Xip251-270)) were 0.233 (inactive) and 0.549, respectively. For the same compound, the z-score in assay [2] was -0.786; in assay [3], -1.36 (inactive); in assay [4], 0.428 (inactive); in assay [5], 0.303 (inactive).
In the case of `CC(C)OC(=O)C=C1C[C@@H](c2ccccc2C(F)(F)F)O[C@@H](c2ccccc2C(F)(F)F)O1`, the composite z-score was -0.245 (inactive) in assay [1] and -0.277 with XIP peptide (Xip251-270). Further, the z-score in assay [2] was -1.82; in assay [3], 0.189 (inactive); in assay [4] it was -0.319 (inactive); in assay [5], -0.595 (inactive).
Regarding `O=C1O[C@H](c2ccccc2)[C@H](c2ccccc2)N2[C@H]1[C@@H](C(=O)O)[C@]1(C(=O)Nc3ccc(C#CCCO)cc31)[C@H]2c1ccc(O)cc1`, the composite z-score in assay [1] is 0.207 (inactive); in the assay with XIP peptide (Xip251-270) it was 0.901. The z-score in assay [2] was -0.136; in assay [3] it was -5.42 (inactive); in assay [4] it was 0.11 (inactive); in assay [5], -0.002 (inactive).
Take `COc1ccc(C(O)C2C=CC3C(=O)NC(=O)C3N2Nc2ccccn2)c2ccccc12` (configuration not stated): the composite z-score in assay [1] was 0.123 (inactive); with XIP peptide (Xip251-270) it was -0.034. Further, the z-score in assay [2] was 0.8; in assay [3], -1.97 (inactive); in assay [4] it was 0.141 (inactive); in assay [5] it was -0.22 (inactive).
Turning to `Cc1ccc(S[C@]2(C(=O)NC3CC3)CC(=O)N(C3Cc4ccccc4C3)[C@@H]2c2ccc(CO)cc2)cc1`, the composite z-score was 0.136 (inactive) in assay [1] and 0.876 with XIP peptide (Xip251-270). The z-score in assay [2] was -0.275; in assay [3] it was -2.74 (inactive); in assay [4], -0.671 (inactive); in assay [5], -0.716 (inactive).
As for `CCCN1C(=O)[C@]2(CCS(=O)(=O)c3ccccc3)N=C(c3ccc(OCCCO)cc3)O[C@@H]2c2ccccc21`, the values for the composite z-score (in assay [1]; in the assay on XIP peptide (Xip251-270)) were -0.0893 (inactive) and 0.11, respectively. In addition, the z-score in assay [2] was -2.6; in assay [3] it was -5.36 (inactive); in assay [4] it was -0.701 (inactive); in assay [5], -0.918 (inactive).
Turning to `CCc1oc(CC[C@@H](CO)NC(=O)NCCn2cc(C3(O)CCCCC3)nn2)c(C(=O)OC)c1C(=O)OC`, the results for the composite z-score (in assay [1]; with XIP peptide (Xip251-270)) were 1.53 (inactive) and 0.875, respectively. Moreover, the z-score in assay [2] was -0.397; in assay [3], -3.56 (inactive); in assay [4] it was 0.259 (inactive); in assay [5], -0.0163 (inactive).
For `CCCC=C(CCC)[C@@H](NC(=O)Oc1ccc(F)cc1)c1ccc(C(=O)OC)cc1`, the composite z-score in assay [1] is 0.814 (inactive); in the assay with XIP peptide (Xip251-270), 0.302. In addition, the z-score was -0.476 in assay [2], -0.734 (inactive) in assay [3], 0.239 (inactive) in assay [4] and 0.34 (inactive) in assay [5].
As for `[N-]=[N+]=NCc1ccccc1[C@H]1OC(c2ccc(OCCCO)cc2)=N[C@@]1(Cc1ccccc1)C(=O)NCc1ccccc1`, the composite z-score in assay [1] is 0.212 (inactive); in the assay on XIP peptide (Xip251-270), 0.471. Further, the z-score in assay [2] was -2.49; in assay [3] it was 2.55 (inactive); in assay [4] it was -0.287 (inactive); in assay [5] it was -0.083 (inactive).
